# Experimental data: the supplement of paper PMC7156485
# “And” between values parts separate entries of the source, which are not always exact repeats. Identical values can stand only once.
# Tested on: HCC1569
# Assay: cell number relative to DMSO (% of DMSO); higher = more cells (less growth inhibition / toxicity)
# Details: concentration: 10 µM; 24 h
# In short: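 For HCC1569 and TDF cells, compounds at 10 µM were applied for 24 h at 37 °C in triplicate in 384-well plates. Cells were fixed in 3.7% formaldehyde, stained for H1.0 and with DAPI, and imaged at ×10 over six fields per well. The endpoint, H1.0 nuclear intensity or cell number, is shown as percent of the plate control using the median of replicates. Positional effects were smoothed for HCC1569 only.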
# 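Note: TDF denotes transformed human dermal fibroblasts of mesenchymal origin.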
row,Structure (SMILES),cell number
1,O=C(Nc1ccccc1)c1cc([N+](=O)[O-])ccc1Cl,98.3
2,N#CC(=Cc1ccc(O)c(O)c1)C(=O)NCc1ccccc1,95.2
3,Cc1cccc(C=Cc2ccccc2)n1,101
4,CC(C)[N+](C)(CCOC(=O)C1c2ccccc2Oc2ccccc21)C(C)C.[Br-] [Propantheline bromide],99.3
5,CC(C)(S)[C@H](N)C(=O)O [L-Penicillamine],100
6,CCCCCCCCCCCCCCCC(=O)OC(CC(=O)O)C[N+](C)(C)C.[Cl-] (racemic) [Palmitoyl-DL-Carnitine chloride],94.9
7,O=C(OC1Cc2c(O)cc(O)cc2OC1c1cc(O)c(O)c(O)c1)c1cc(O)c(O)c(O)c1 (stereo not given) [Epigallocatechin gallate],105
8,Cl.Clc1ccc2nsnc2c1NC1=NCCN1 [Tizanidine.HCl],118
9,FC(F)(F)c1cc(NC(=S)Nc2ccc(Br)cc2-c2nn[nH]n2)cc(C(F)(F)F)c1,90.3
10,"Oc1cc(O)c2c(c1)OC(c1ccc(O)c(O)c1)C(O)C2 (single isomer, unassigned; (+)) [(+)-Catechine]",102
11,"Br.Br.N=C(N)SCCc1cccc(CCSC(=N)N)c1 [1,3-PBIT dihydrobromide]",117
12,"CC=C1C2C=C(C)CC1(N)c1ccc(=O)[nH]c1C2 (single isomer, unassigned; (-)) [(-)-Huperazine]",98.2
13,CCC(=O)OC1(C(=O)SCF)C(C)CC2C3CC(F)C4=CC(=O)C=CC4(C)C3(F)C(O)CC21C (stereo not given),98.9
14,O=c1[nH]c2ccccc2c2ccccc12 [6(5H)-Phenanthridinone],100
15,CCCCCCCCC=CCCCCCCCCC(=O)O [10(Z)-Nonadecenoic acid],102
16,Cc1cc(Nc2nc(-c3ccccc3)nc3ccccc23)n[nH]1 [GSK-3 Inhibitor XIII],57
17,CCCCCCCCCCCCCCCCCC(=O)NCC(COP(=O)([O-])OCC[N+](C)(C)C)OC (racemic) [rac-2-Methoxy-3-octadecanamido-1-propylphosphocholine],101
18,Nc1sc2c(c1C(=O)c1ccc(Cl)cc1)CCCC2,102
19,O=C(NC(CO)C(O)c1ccc([N+](=O)[O-])cc1)C(Cl)Cl (stereo not given) [Chloramphenicol],100
20,CC(C)NCC(O)COc1ccc(CC(N)=O)cc1 (stereo not drawn) [R(+)-Atenolol],98.9

row,Structure (SMILES),cell number
1,CSc1ccc2c(c1)N(CCC1CCCCN1C)c1ccccc1S2 (stereo not given) [Thioridazine],102
2,Clc1ccc2c(c1)CCc1cccnc1C2=C1CCNCC1 [Desloratadine],98.1
3,Cc1ccc(C)c(-c2cc(C(F)(F)F)nn2-c2ccc(S(N)(=O)=O)cc2)c1,101
4,"c1ccc2c(-c3ccncc3)c[nH]c2c1 [Rho Kinase Inhibitor III, Rockout]",105
5,COc1cc2c[n+](C)c3c4cc5c(cc4ccc3c2cc1OC)OCO5.[Cl-],85.3
6,Cc1ccccc1-n1c(Cn2nc(-c3cccc(O)c3)c3c(N)ncnc32)nc2cccc(C)c2c1=O,96.9
7,N[C@H](C(=O)O)c1cccc(O)c1 [(S)-3-Hydroxyphenylglycine],95.2
8,CSC(=N)N.CSC(=N)N.O=S(=O)(O)O [S-Methylisothiourea hemisulfate],103
9,O=S(=O)(NCCNCC=Cc1ccc(Br)cc1)c1cccc2cnccc12,92.1 and 91.5
10,CN1CCCN=C1C=Cc1cccs1.O=C(O)c1cc2ccccc2c(Cc2c(O)c(C(=O)O)cc3ccccc23)c1O [Pyrantel Pamoate],94.4
11,O=C(O)COC(=O)Cc1ccccc1Nc1c(Cl)cccc1Cl [Aceclofenac],104
12,O=C(CCCCCCC(=O)Nc1ccccc1)NO,101
13,CN1c2cc3c(cc2N=C(c2ccc(C(=O)O)cc2)c2ccccc21)C(C)(C)CCC3(C)C,77
14,CC(O)CCCC(O)C=CC1C(O)CC(O)C1CC=CCCCC(=O)O [19(R)-Hydroxy-prostaglandin F2a],104
15,O=[N+]([O-])c1cccc2c(Br)[nH]nc12 [3-Bromo-7-nitroindazole],116
16,COc1cc(C(O)CO)ccc1OS(=O)(=O)[O-].[K+] (stereo not given) [MHPG sulfate potassium],102
17,C=C[C@]1(C)C[C@@H](OC(=O)CO)[C@]2(C)[C@H](C)CC[C@]3(CCC(=O)[C@H]32)[C@@H](C)[C@@H]1O,96.4
18,COc1cc(C(=O)OCCCN2CCCN(CCCOC(=O)c3cc(OC)c(OC)c(OC)c3)CC2)cc(OC)c1OC [Dilazep],107
19,CCCCCCCCC=CCCCCCCCC(=O)O [9(E)-Octadecenoic acid],100
20,CC(CCc1ccccc1)NCC(O)c1ccc(O)c(C(N)=O)c1.Cl (stereo not given) [Labetalol hydrochloride],101
